Laboratory results: PubChem BioAssay (Tox21)
Inconclusive results are not listed. Values without a mark were called inactive. Calls of active or inactive are those of the source. The call rests on the fitted dose curve; in most records, active means well fitted activation curve with a large enough effect in the repeat runs; inconclusive means weak or mixed curves; inactive means flat fitted curve, though single readings scatter.

Experiment: A CellTox Green Cytotoxicity Assay to monitor cytotoxicity in HEK293 cells - 40 hour (AID 1224871); further: nearly all actives have a fitted effect of over 45% in size
Conditions: CellTox Green fluorescence; series mostly up to 76.8 µM; cytotoxicity increase: at the top concentration
Description: National Center for Advancing Translational Sciences [NCATS]
NIH Chemical Genomics Center [NCGC]
U.S. Environmental Protection Agency [EPA]
National Institutes of Environmental Health Sciences [NIEHS]
National Toxicology Program [NTP]
Cell-based models are critical for drug discovery. Determining the natural cytotoxic effects resulting from test compounds is an essential research activity. A CellTox Green Cytotoxicity Assay to monitor cytotoxicity in real time of continues cell culture during 40 hours of the compound treatment was used to screen Tox21 10K library compounds in Hek293 cells. CellTox Green Cytotoxicity Assay is a nonlytic, homogeneous, biofluorescent method to measure cytotoxicity in cell culture after experimental manipulation. The assay system uses a proprietary asymmetric cyanine dye that is excluded from viable cells but preferentially stains the dead cell's DNA. […] Viable cells produce no appreciable increases in fluorescence. Therefore, the fluorescence signal produced by the binding interaction with dead cell DNA is proportional to cytotoxicity.
The mixture of Hek293 cell suspension and reagents were dispensed at 600cells/6 ul/well in 1536-well tissue culture treated black solid bottom plates using a Multidrop dispenser. After the assay plates were incubated at a 37 C/5% CO2 incubator for 5 hours, 23 nL of compounds dissolved in DMSO, positive and negative controls was transferred to the assay plate by a pintool work station. The plates were incubated at 37 C for 40 hours. The fluorescence intensity were measured at 0h, 8h, 16h, 24h, 32h and 40h time points using ViewLux plate reader during compound treatment.
On the % scale 0 is the no-effect control and ±100 the full control effect; potency means the concentration at half of the fitted maximal effect.

Row | Compound | cytotoxicity increase | Potency
1 | CCCSC(=O)N(CCC)CCC | 26.2% | –
2 | O=C(CCN1CC1)OCC(CO)(COC(=O)CCN1CC1)COC(=O)CCN1CC1 | -11.8% | –
3 | CN1CCC(N(Cc2ccccc2)c2ccccc2)CC1 | 15.5% [at 35.3 µM] | –
4 | CC(=O)CCc1ccc2c(c1)OCO2 | -7.44% | –
5 | CN1C[C@@H](NS(=O)(=O)N(C)C)C[C@@H]2c3cccc4c3c(cn4C)C[C@H]21 | 0.46% [at 35.3 µM] | –
6 | O=C(Oc1ccc(Br)cc1)N1CCN2CCC1CC2 | -18.6% | –
7 | C[N+](=O)[O-] | 4.06% | –
8 | N#CC(CCc1ccc(Cl)cc1)(Cn1cncn1)c1ccccc1 (stereo not given) | – | 49 µM (active)
9 | CC(C1CC1)C(O)(Cn1cncn1)c1ccc(Cl)cc1 (stereo not given) | 6.27% | –
10 | CCCCOP(=O)(O)OCCCC | -5.56% | –
11 | OC(c1ccccc1)(c1ccccc1)C1CCNCC1 | 3.41% [at 35.3 µM] | –
12 | C(CCOCC1CO1)COCC1CO1 (stereo not given) | 2.08% | –
13 | [O]=[Cd] | -16.7% | –
14 | CC(C)COP(=O)(OCC(C)C)OCC(C)C | -8.65% | –
15 | COc1ccc(C(=O)N2CCCC2=O)cc1 | -1.36% [at 35.3 µM] | –
16 | CCOP(=S)(OCC)Oc1cc(-c2ccccc2)on1 | -7.84% | –
17 | C[C@]12CC[C@H]3[C@@H](CCC4=CC(=O)CC[C@@]43C)[C@@H]1CC[C@@H]2C(=O)O | -0.231% [at 35.3 µM] | –
18 | COc1ncc(F)c2nc(S(=O)(=O)Nc3c(F)cccc3F)nn12 | – | 13.9 µM (active)
19 | CC1(C)CON(Cc2ccccc2Cl)C1=O | -11.2% | –
20 | CN1CCN(C(=O)O[C@H]2c3nccnc3C(=O)N2c2ccc(Cl)cn2)CC1 | -12.7% [at 35.3 µM] | –

Row | Compound | cytotoxicity increase | Potency
21 | N#Cc1c(Cl)cccc1Cl | 3.47% | –
22 | c1cc2c(c(N3CCNCC3)c1)OCCO2 | -7.26% [at 35.3 µM] | –
23 | CCC/C(=N\OCC)C1=C(O)CC(CC(C)SCC)CC1=O (stereo not given) | 0.0314% | –
24 | CC(C=O)Cc1ccc2c(c1)OCO2 (stereo not given) | -0.412% | –
25 | COc1ccc2c(c1OC)CN1CCc3cc4c(cc3C1C2)OCO4 (stereo not given) | 7.62% [at 35.3 µM] | –
26 | CNNC | 12.9% | –
27 | Nc1c(Br)cc([N+](=O)[O-])cc1[N+](=O)[O-] | -1.79% | –
28 | CC1(C)COP(Oc2ccccc2)OC1 | -11.9% | –
29 | CS(=O)(=O)c1cc(C(F)(F)F)ccc1C(=O)c1cnoc1C1CC1 | 1.67% | –
30 | Nc1cc2c3c(c1)C(c1ccccc1)=N[C@@H](NC(=O)c1cccnc1)C(=O)N3CC2 | -10.5% | –
31 | Cc1cc(C)c(C(=O)P(=O)(C(=O)c2c(C)cc(C)cc2C)c2ccccc2)c(C)c1 | -7.64% | –
32 | NC(=S)C(N)=S | -2.38% | –
33 | O=[N+]([O-])c1ccc2c3c(cccc13)CC2 | 9.6% | –
34 | ClCCOCOCCCl | -3.04% | –
35 | CCNc1nc(NC(C)C)nc(OC)n1 | -21.4% | –
36 | COC(=O)C1=CCCN(C)C1 | 13.7% [at 35.3 µM] | –
37 | CCN(CC)C(C)C(=O)c1ccccc1 (stereo not given) | -1.45% [at 35.3 µM] | –
38 | CC(Oc1ccc(Oc2ncc(C(F)(F)F)cc2Cl)cc1)C(=O)O (stereo not given) | -1.12% | –
39 | CCN(Cc1ccc(Cl)nc1)/C(=C/[N+](=O)[O-])NC | 9.16% [at 35.3 µM] | –
40 | Cc1ncc2n1-c1ccc(Cl)cc1C(c1ccccc1F)=NC2 | -22.9% [at 35.3 µM] | –
